PubChem BioAssay AID1159580 (chemical genetic matrix, 2015)
Screen size: about 5,500 compounds; about 2,000 (36%) were called active. Roughly 18% stayed inconclusive and do not appear here. Rule as the data show it: active = normalized growth mostly below about 0.91 (no sharp cut-off); inconclusive = no clear call, values can overlap the other calls; inactive = mostly above about 0.92. This is one part of the list.

Experiment: chemical genetic growth profiling, strain panel (AID 1159580);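 also: tested at 20 µM; growth read once vehicle control cultures reached saturation at 30 °C; 1 = growth at the plate median or of vehicle wells; lower values mean less growth of the strain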
Conditions: S. cerevisiae deletion strains, growth OD

Measured: normalized growth

NCCNS(=O)(=O)c1cccc2cnccc12
inactive: locus YAL040C, strain CLN3, stronger effect = lower value 1.02 | locus YCL061C, strain MRC1 (second series), stronger effect = lower value 1.01 | locus YDR363W, strain ESC2, stronger effect = lower value 0.973 | locus YER002W, strain NOP16, stronger effect = lower value 0.988 | locus YGR078C, strain PAC10, stronger effect = lower value 0.968 | locus YGR229C, strain SMI1, stronger effect = lower value 0.972 | locus YNL128W, strain TEP1, stronger effect = lower value 0.986 | locus YNL153C, strain GIM3, stronger effect = lower value 1.05 | locus YNL175C, strain NOP13, stronger effect = lower value 0.958 | locus YNL197C, strain WHI3, stronger effect = lower value 0.917 | locus YNL224C, strain SQS1, stronger effect = lower value 0.98 | locus YNL322C, strain KRE1, stronger effect = lower value 0.98 | locus YOR083W, strain WHI5 (second series), stronger effect = lower value 0.923 | locus YPL241C, strain CIN2, stronger effect = lower value 0.998
